40 molecules from PubChem BioAssay (NCI) can be followed below.

The panel holds about 83,000 compounds, 20% with a hit somewhere; the sample as a whole holds those more often.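 Single-dose data. Exposure time 48 hours. Values below 10 considered active.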 Unmarked numbers belong to inactive results. Active and inactive are the calls of the source.

This assay has as its system HOP-92 NSCLC. In words: NCI-60 one-dose screen, 48 h (100 = growth as untreated, 0 = no growth, -100 = all killed). As to conditions: 10 µM unless noted. The protocol:
Growth inhibition of the HOP-92 human Non-Small Cell Lung tumor cell line is measured as a screen for anti-cancer activity. Cells are grown in 96 well plates and exposed to the test compound for 48 hours. Compounds are tested at a single concentration, which is 10^-5 M for most compounds. The reported endpoint is percent growth (GI% or GIPRCNT), where numbers from 0 - 100% represent growth inhibition, and numbers from -100% - 0 represent cell death. For example, a value of 40 represents 60% growth inhibition. A value of 0 means no net growth occurred over the course of the experiment. A value of -40 indicates 40% of cells at the beginning of the experiment died by the end of the experiment. A value of -100 means all cells are dead at the end of the experiment.
NCI-60 Human Tumor Cell Lines Screen was performed using the standard one-dose NCI protocol, which is described in more detail at https://dtp.cancer.gov/discovery_development/nci-60/default.htm.
Compounds with GIPRCNT values below 10 were considered active. Activity score was based on GIPRCNT using the following formula: […]
Score is 0 for GIPRCNT values of 100 or above, 50 for GIPRCNT values of 0, and 100 for GIPRCNT values of -100.
Take `COc1ccc2c(c1)C(=O)/C(=C/c1ccc(OCC(=O)Nc3nccs3)cc1)O2`: the growth was -78.8% (active).

Turning to `COC(=O)[C@]12CC[C@@H](C)[C@H](C)[C@@H]1C1=CC[C@@H]3[C@@]4(C)C(C=O)=C[C@@](C)(COC(=O)c5ccco5)C4=CC[C@@]3(C)[C@]1(C)CC2`, the growth was -15.5% (active).

On to `CNC(=O)CCN1CCN(CC/C=C2\c3ccccc3Sc3ccc(Cl)cc32)CC1`, for which the growth is -4.86% (active).

For `C=C(C)[C@@H]1CC[C@]2(C)[C@H](CC=C3[C@@H]4CC(C)(C)CC[C@]4(C(N)=O)CC[C@]32C)[C@@]1(C)CCC#N`, the growth was 32%.

`CCc1c2c(nc3ccc(OC(=O)NCc4ccc(B5OC(C)(C)C(C)(C)O5)cc4)cc13)-c1cc3c(c(=O)n1C2)COC(=O)[C@]3(O)CC`: the growth was 8.05% (active).

Take `CCCCCCCCn1ccc2cc(NC(=O)Cn3cc(CN4CCCC4)nn3)ccc21`: the growth is 28%.

As to `COc1ccc(-c2nc(SCCC(C)C)nc(N/N=C\c3cccc(Cl)c3)c2C#N)cc1`, the growth was 62.5%.

With `C[C@@]1(CCC#N)[C@H]2CC[C@@H]3[C@H]4[C@H](C(=O)/C=C/c5cccnc5)CC[C@]4(C#N)CC[C@@]3(C)[C@]2(C)CC[C@H]1C(=O)/C=C/c1cccnc1`, the growth is 80.7%.

With `COC(=O)[C@]12CC[C@@H](C)[C@H](C)[C@@H]1C1=CC[C@@H]3[C@@]4(C)C(C=O)=C[C@@](C)(COC(C)=O)[C@@H]4[C@H](O)C[C@@]3(C)[C@]1(C)CC2`, the growth was -6.92% (active).

`CCOP(=O)(OCC)C1CP(=O)(c2ccccc2)CC(C)=C1Cl` (stereo not given): the growth is 93.1%.

In the case of `CCN(CC)CCCCCCNc1cc(OC)c(Cl)c2cccnc12`, the growth was 58.8%.

Consider `Cc1c(C(=O)OC(=NC2CCCCC2)NC2CCCCC2)sc2c1c(=O)nc1c(C#N)n[nH]n12`, for which the growth was -16.8% (active).

Take `Cc1ccc2nc3ccccc3c(NCc3ccccc3)c2c1`: the growth is -6.69% (active).

Turning to `NC(=N\N=C/c1ccccc1[N+](=O)[O-])/C(N)=N\N=C/c1ccccc1[N+](=O)[O-]`, the growth was 89%.

With `O=C(NC(CSSCC(NC(=O)c1ccccc1)C(=O)O)C(=O)O)c1ccccc1` (stereo not given), the growth is 88.3%.

Consider `COC(=O)[C@]12CC[C@@H](C)[C@H](C)[C@@H]1C1=CC[C@@H]3[C@@]4(C)C(C=O)=C[C@@](C)(COS(C)(=O)=O)C4[C@H](O)C[C@@]3(C)[C@]1(C)CC2` (stereo not given in full), for which the growth was -74.3% (active).

As to `COc1cc(C2CC(=O)Nc3c2c(C)nn3-c2nc3ccccc3[nH]2)c(OC)c(OC)c1OC` (stereo not given), the growth is 75.7%.

Take `COc1ccc(/C=c2\nc3n(-c4ccccc4)c4nc5c6c(sc5c(=N)n4n-3c2=O)CCCC6)cc1`: the growth is 63.4%.

Consider `CCCCCCCCCCN(CCCCCCCCCC)CC(=O)c1ccc2cc(Br)c3ccccc3c2c1`, for which the growth was -77% (active).

Turning to `COc1ccc(NC(=O)c2nc(-c3cc(OC)c(OC)c(OC)c3)n(-c3cccc4ccccc34)n2)cc1OC`, the growth is 46.4%.

On to `Cc1nc2c(c(N3CCCc4ccccc43)n1)CCC2`, for which the growth is 0.664% (active).

As to `COc1cc2c(cc1-c1c(C)noc1C)ncc1nc(C3CCCCC3)n(C3CCC(OC(F)F)CC3)c12` (stereo not given), the growth was 1.82% (active).

For `O=C(Nc1ccc(Cl)cc1)Nc1ccc(Cl)c(C(F)(F)F)c1`, the growth is -14.8% (active).

For `N/C(=N\c1nc2ccccc2s1)NC(=O)Nc1cccc(Cl)c1`, the growth is 51.6%.

For the molecule `CCc1c2c(nc3ccc(OC(=O)OCc4ccc(B5OC(C)(C)C(C)(C)O5)cc4)cc13)-c1cc3c(c(=O)n1C2)COC(=O)[C@]3(O)CC`, the growth is 9.38% (active).

As to `CC(=O)C(C)Cc1cc2c(cc1C)C(C)(C)CCC2(C)C` (stereo not given), the growth was 85.7%.

As to `Cc1nc2ccccc2c(/C=C/c2ccc(Cl)cc2)c1C(=O)/C=C/c1ccc(F)cc1`, the growth is 66.3%.

Turning to `O=C1CC(N2C(=O)/C(=C/C(Cl)=C\c3ccc([N+](=O)[O-])cc3)SC2=S)C(=O)N1c1ccc(O)cc1` (stereo not given), the growth was -6.73% (active).

Turning to `O=c1c2c3c(sc2n2c(-c4cn(-c5ccccc5)nc4-c4ccc(Cl)cc4)nnc2n1Cc1ccccc1)CCCC3`, the growth was 81.8%.

Take `COc1ccc2oc3c(C)c4c(c(C)c3c2c1)C(=O)N(Cc1ccccc1)C4=O`: the growth is 85.5%.

In the case of `NNC(=O)c1nc(N)n(-c2ccc(S(N)(=O)=O)cc2)n1`, the growth was 74.2%.

For `Cn1cc2c(c1)-c1nc(Nc3ccccc3)ncc1CC2`, the growth is 70.6%.

Take `CC(C)C(=O)Nc1n[nH]c2cc(-c3cccc(NS(=O)(=O)C4CC4)c3)ccc12`: the growth is 72.7%.

As to `Fc1ccc(CNc2c3ccccc3nc3ccccc23)cc1F`, the growth is -8.56% (active).

For the molecule `COc1ccc(C(=NN=C(N)N)c2ccc(OC)cc2)cc1`, the growth is 3.59% (active).

For `COc1cc(N=Nc2ccc(N)cc2)c(OC)cc1N=Nc1ccccc1.[Cl][Zn][Cl]`, the growth was 71.5%.

For the molecule `CC/C=C/C/C=C/C/C=C/C/C=C/C/C=C/C/C=C/CCC(=O)Nc1ccn([C@@H]2O[C@H](CO)[C@@H](O)C2(F)F)c(=O)n1`, the growth is 32.1%.

For the molecule `O=C(Nc1cccc(C(F)(F)F)c1)Nc1cccc(C(F)(F)F)c1`, the growth is -16.2% (active).

With `CCc1ccccc1-n1c(-c2ccc(Cl)cc2)cc(-c2ccc(OC)cc2)c(C#N)c1=O`, the growth was 63.5%.

In the case of `Cc1cc[c-]cc1.Fc1c[c-]c(-c2ccccn2)c(F)c1.[Pt+2].c1ccc(P(C[PH+](c2ccccc2)c2ccccc2)c2ccccc2)cc1`, the growth is -16.3% (active).
